Bioassay records from PubChem.
Most compounds without a hit are left out; they make up all but 2.3% or so of the library.
ANO1 activ: TMEM16A chloride channel activators or potentiators, primary screen, cell-based, HTS | Anoctamin-1 (Mus musculus), Q8BHY3 | HEK293 TMEM16A/YFP-H148Q/I152L, iodide quench fluorescence; stronger effect = lower value | B-score at 10 µM | 0.3% of 340,000 active;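 active means fluorescence-ratio B-score plate-corrected deviation score at least 3 library SD below zero, with starting fluorescence score within 5 deviations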;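 further: channel opened by trigger with iodide after compound preincubation; score built on the fluorescence ratio of max minus min over baseline; more negative score means more quench and so TMEM16A activation or potentiation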
TMEM16A inh: TMEM16A chloride channel inhibitors, primary screen, cell-based, HTS; Anoctamin-1 (Mus musculus), Q8BHY3; HEK293 TMEM16A/YFP iodide influx fluorescence, ionomycin; normalized B-score (activity score, 25-100; higher = stronger inhibition) at 10 µM; 1.2% of 310,000 active; AID 588511, 2011;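 active means ratio plate-corrected score three or more library SD toward inhibition, starting fluorescence score within five deviations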;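 further: score derived from kinetic fluorescence span divided by baseline fluorescence per well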
CHT block: inhibitors of human choline transporter CHT; High affinity choline transporter 1 (Homo sapiens), Q9GZV3; 0.86% of 310,000 active; B-score at 10 µM; CHT-expressing cells, membrane potential dye, choline response; stronger effect = lower value;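 active means B-score over 3 SD under the library average, and starting fluorescence ratio not unusually high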;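 further: choline stimulus applied at its EC90 after an EC20 pre-addition; B-score computed on integrated fluorescence ratio after choline addition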
Target sequence (Q9GZV3 whole entry, looked up): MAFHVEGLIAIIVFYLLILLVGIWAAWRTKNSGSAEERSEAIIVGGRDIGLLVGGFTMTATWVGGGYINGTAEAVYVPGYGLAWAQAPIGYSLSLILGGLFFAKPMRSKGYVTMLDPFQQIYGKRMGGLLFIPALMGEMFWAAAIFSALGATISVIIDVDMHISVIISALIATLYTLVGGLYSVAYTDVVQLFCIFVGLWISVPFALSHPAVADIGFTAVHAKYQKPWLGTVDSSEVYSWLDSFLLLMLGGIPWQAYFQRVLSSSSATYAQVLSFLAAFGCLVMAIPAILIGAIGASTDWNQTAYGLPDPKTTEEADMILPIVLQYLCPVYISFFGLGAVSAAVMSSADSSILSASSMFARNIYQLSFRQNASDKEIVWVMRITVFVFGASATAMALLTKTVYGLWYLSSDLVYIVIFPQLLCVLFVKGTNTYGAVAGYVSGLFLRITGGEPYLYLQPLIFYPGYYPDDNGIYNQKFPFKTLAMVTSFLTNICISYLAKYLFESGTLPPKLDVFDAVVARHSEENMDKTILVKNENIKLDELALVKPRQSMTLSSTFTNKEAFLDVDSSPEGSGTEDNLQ
CHT PAM: CHT positive allosteric modulators, primary screen, cell-based, membrane potential dye, choline EC20; CHT-expressing cells; stronger effect = higher value; LV-AA mutant CHT in HEK293 cells; AID 488977, 2010; High affinity choline transporter 1 (Homo sapiens), Q9GZV3; B-score at 10 µM; 0.49% of 310,000 active;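 active means initial fluorescence not abnormally high and integrated response B-score, plate-corrected, over 3 SD above library mean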
CHT block conf: CHT inhibitors, confirmation, cell-based, membrane potential dye, duplicate. CHT activity remaining % of control (stronger effect = lower value), % at 10 µM. shares compounds with CHT block. 70% of 2,400 active. CHT-expressing cells, choline membrane potential dye; LV-to-AA substituted CHT, HEK293 cells;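 active means choline transporter activity left, mean of duplicates at 10 µM, below buffer-only control mean minus 3 SD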;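 further: depolarization triggered by choline at its EC90 following an EC20 pre-addition; 0% = hemicholinium-3 full block and 100% = buffer-only control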
HEK293 CHT ctr: membrane potential effects in parental HEK293, counter-screen for CHT inhibitor project, cell-based, membrane potential dye | shares compounds with CHT block | choline response; active = decrease or increase beyond buffer ±3SD | membrane potential ratio readout (active if shifted either direction beyond buffer ±3SD; no single direction) at 10 µM | 4% of 2,400 active;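 further: parental cells lack the transporter so any hit is non-specific; ratio is peak minus trough fluorescence over baseline after EC90 choline challenge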
CHT act confirm: CHT activators, confirmation, cell-based, membrane potential dye, duplicate. 91% of 2,500 active. AID 504833, 2011. activation, % at 10 µM. CHT-expressing cells, membrane potential dye fluorescence (FDSS); % of choline EC20–EC90 response window; HEK293 expressing CHT LV-AA mutant; choline added at its EC20. shares compounds with CHT PAM;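 active means primary screen active, with duplicate mean activation above negative control mean plus 3 SD, cut at about 11% in these data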
HEK293 MP dye: membrane potential response in parental HEK293 cells, counter-screen for CHT activator project, cell-based, membrane potential dye. shares compounds with CHT PAM. membrane potential dye fluorescence (FDSS); measured after EC20 choline addition. ratio readout change at 10 µM, hits read low. 62% of 2,500 active;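 active means duplicate-averaged ratio beyond 3 SD from buffer wells, up or down, though filed actives are nearly all decreases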
TMEM16A reconf: TMEM16A chloride channel inhibitors, confirmation, cell-based, re-confirmation; shares compounds with TMEM16A inh; 39% of 2,300 active; AID 652189, 2013; inhibition, % at 10 µM; HEK293 TMEM16A/YFP-H148Q, iodide quench fluorescence; ionomycin added to raise cell calcium;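 active means mean duplicate percent inhibition, scaled so buffer wells are 0 and the reference blocker 100, over three buffer SD above buffer mean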
HEK293 Ca mobil: calcium mobilization in TMEM16A/YFP HEK293 cells, confirmation, counter-screen for TMEM16A inhibitor project. shares compounds with TMEM16A inh. Fluo4 calcium mobilization. 2% of 2,300 active. AID 652231, 2013. calcium response (% of ionomycin), % at 10 µM;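 active means duplicate-averaged calcium signal over 20% of the ionomycin maximum, relative to buffer baseline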;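 further: each well's signal is peak minus trough fluorescence divided by its pre-addition baseline; 0% = buffer wells and 100% = ionomycin wells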
Parental YFP cnt: iodide YFP quench changes in parental YFP-HEK293, counter-screen for TMEM16A inhibitor project, cell-based | shares compounds with TMEM16A inh | ionomycin | YFP ratio F(max-min)/F0 at 10 µM | 2,300 tested, under 10 active;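 active means yellow fluorescent protein signal ratio exceeding the buffer control mean by over 5 SD of those controls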;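 further: ratio is mean of duplicate wells from kinetic YFP trace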
ClC-1 rat inh: ClC-1 chloride channel inhibition, selectivity assay for TMEM16A inhibitor project, cell-based, voltage-dependent ClC-1 | CHO ClC-1-YFP, iodide influx fluorescence quench; iodide control reads 0, buffer control 100 | AID 652236, 2013 | ratio percent, % at 10 µM | shares compounds with TMEM16A inh | 2,300 tested, under 10 active;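 active means duplicate-mean ratio percent above the mean of iodide-only control wells, which defines zero, plus 5 of their SD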;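 further: higher percent means stronger block of ClC-1 iodide influx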
An asterisk follows results filed as active; i = inactive; · = no result given.

SMILES	ANO1 activ	TMEM16A inh	CHT block	CHT PAM	CHT act confirm	HEK293 MP dye	others
CC(/C=C1\SC(=S)N(C(C(=O)O)c2ccccc2)C1=O)=C\c1ccccc1 (stereo unspecified)	i	100*	i	i	·	·	CHT block conf=46%*;HEK293 CHT ctr=i;TMEM16A reconf=72%*;HEK293 Ca mobil=i;Parental YFP cnt=-1;ClC-1 rat inh=-68
CC(C)(C)C(=O)Nc1sc(-c2ccccc2)cc1C(=O)O	i	i	i	i	·	·
CN(Cc1ccccc1F)c1nc(-c2cccs2)nc2ccccc12	i	i	i	i	·	·
COc1cccc(C(c2nnnn2CCc2ccccc2)N2CCN(c3ccccc3)CC2)c1OC (stereo unspecified)	i	i	i	6.8*	21*	i
CC1(C)Cc2c(sc(NC(=O)C(C)(C)C)c2C#N)C(C)(C)N1	i	i	i	i	·	·
COc1ccc(NS(=O)(=O)c2ccc(N3CCCC3=O)cc2)cn1	i	i	i	i	·	·
CC(C)c1ccc2c(c1)C1(NN=C(c3ccccc3)S1)C(=O)N2 (stereo unspecified)	i	25*	-6.6*	i	·	·	CHT block conf=56%*;HEK293 CHT ctr=i;TMEM16A reconf=29%*;HEK293 Ca mobil=i;Parental YFP cnt=-0.86;ClC-1 rat inh=-8
O=c1[nH]c(=O)n(-c2ccc(F)cc2)c2c1C(C(F)(F)F)(C(F)(F)F)N=C(c1ccc(F)cc1)N2	i	25*	-7*	i	·	·	CHT block conf=54%*;HEK293 CHT ctr=i;TMEM16A reconf=26%*;HEK293 Ca mobil=i;Parental YFP cnt=-0.95;ClC-1 rat inh=-24
CCOC(OCC)P(=O)(c1ccccc1)c1ccccc1	i	i	i	i	·	·	TMEM16A reconf=i;HEK293 Ca mobil=i;Parental YFP cnt=-1.2;ClC-1 rat inh=-2
Cc1ccc(S(=O)(=O)c2cn(C)c3cc(N4CCN(C)CC4)c(F)cc3c2=O)c(C)c1	i	i	i	9.1*	74*	-84*
Cc1onc(-c2ccccc2Cl)c1C(=O)NCCn1c(C)cc2ccccc21	i	i	i	i	·	·
COc1ccc(S(=O)(=O)Nc2cc3c4c(c2)CC(=O)N4CCC3)cc1C	i	i	i	i	·	·
COc1ccc(OCCSc2nnc(C)n2-c2ccccc2)cc1	i	100*	-5*	i	·	·	CHT block conf=i;HEK293 CHT ctr=i;TMEM16A reconf=i;HEK293 Ca mobil=i;Parental YFP cnt=-0.94;ClC-1 rat inh=-5
Cc1ccccc1-n1c(SCc2c(C)noc2C)nnc1-c1ccncc1	i	i	i	i	·	·
CN(C)CCCN(C(=O)c1ccco1)c1nc2c(F)cccc2s1	i	i	i	i	45*	-58*
O=C(c1cc2c(s1)CCCC2)N1CCN(S(=O)(=O)c2ccccc2C(F)(F)F)CC1	i	i	i	i	·	·
Fc1cccc(F)c1-c1nc(-c2ccncc2)no1	i	i	i	i	·	·
CCN(CC)CCNS(=O)(=O)c1ccc2c3c(cccc13)C(=O)N2	i	i	i	7.4*	73*	-74*
CC(C)(C)NC(=O)c1oc2ccccc2c1COc1ccccc1	i	i	i	i	33*	i
CC(C)(Cc1cc(CC(C)(C)C(=O)O)cc(C(C)(C)C)c1)C(=O)O	i	i	i	i	·	·
Cc1ccc(Cl)cc1N1CCN(C(=O)C2CCC(=O)N(C3CCCCCC3)C2)CC1 (stereo unspecified)	i	100*	i	9.2*	24*	i	TMEM16A reconf=18%*;HEK293 Ca mobil=i;Parental YFP cnt=-1.3;ClC-1 rat inh=-16
COC(=O)CCCC1=CC2=C(c3ccccc3)C(=O)C(C)(OC(=O)C3CCCC3)C(=O)C2=CN1Cc1ccco1 (stereo unspecified)	i	i	i	9.1*	47*	i
O=S(=O)(/N=C(/Nc1cccnc1)c1ccccc1)c1ccc(F)cc1F	i	·	·	·	·	·
O=C(CCC(=O)c1ccc(F)cc1)Nc1cc(Cl)cc(Cl)c1	i	i	i	i	·	·
Cc1cc2nc(C)n(CCCNC(=O)Nc3ccc(C#N)cc3)c2cc1C	i	i	i	i	·	·
SMILES	ANO1 activ	TMEM16A inh	CHT block	CHT PAM	CHT act confirm	HEK293 MP dye	others
CCCCn1c(CN2CCN(c3cccc(Cl)c3)CC2)nc2c1c(=O)n(C)c(=O)n2C	i	25*	-13*	i	·	·	CHT block conf=29%*;HEK293 CHT ctr=i;TMEM16A reconf=i;HEK293 Ca mobil=i;Parental YFP cnt=-1.1;ClC-1 rat inh=-12
CCOC(=O)c1cn2nc(N3CCCCC3)ccc2n1	i	i	i	i	·	·
CCCCNc1cc(C)nc(NCc2ccccc2)n1	i	25*	i	9.2*	33*	i	TMEM16A reconf=34%*;HEK293 Ca mobil=22%*;Parental YFP cnt=-1.2;ClC-1 rat inh=-24
C=C1CC[C@H](O)C/C1=C/C=C1\CCC[C@]2(C)[C@@H]([C@H](C)/C=C/[C@H](C)C(C)C)CC[C@@H]12	i	i	i	i	·	·
Cc1nn(-c2ccccc2)c(C)c1/C=N/n1cnnc1	i	i	i	i	·	·
O=C1CC(O)(C(F)(F)F)Oc2c1ccc1ccccc21 (stereo unspecified)	i	100*	-8.1*	i	·	·	CHT block conf=46%*;HEK293 CHT ctr=i;TMEM16A reconf=54%*;HEK293 Ca mobil=38%*;Parental YFP cnt=-1.1;ClC-1 rat inh=-24
Cc1cc(=O)n2c3ccccc3n(CC(O)CN3CCN(Cc4ccccc4)CC3)c2c1C#N (stereo unspecified)	i	i	i	7.6*	51*	-55*
